Source: PubChem BioAssay
Shown are actives, neighbours in structure and some others; about 3.8% of the full set was active somewhere.
M18AAP inhibitor = PfM18AAP enzyme inhibition | 290,000 compounds, 1.2% hits | recombinant PfM18AAP, H-Glu-NHMec fluorogenic cleavage | inhibition, % at 7.35 µM;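 active = inhibition above the campaign mean inhibition over all tested compounds plus 3 SD, cut at about 28% in these data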;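 note: 0% = plate median of test compound wells and 100% = 2 mM ZnCl2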
DSG3 Ab inh = blocks pemphigus antibody binding to human desmoglein-3. P32926. DSG3-coupled beads, scFv-anti-DSG3-GFP binding, flow cytometry; stronger effect = lower value. binding (percent of control), % at 10 µM. 310,000 compounds, 0.48% hits. AID 588358;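 active = binding more than 3 SD below its plate's average and above zero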
PAFAH2 FP inh = inhibitors of human PAFAH2; recombinant PAFAH2, FP-rhodamine activity probe, fluorescence polarization; 340,000 compounds, 0.99% hits; inhibition, % at 3.39 µM; AID 492956;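 active = inhibition above the mean over all tested compounds plus 3 SD, cut at about 30% in these data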;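 note: inhibitors block probe labeling of enzyme so polarization drops; 0% = enzyme with DMSO and 100% = wells lacking PAFAH2 protein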
PAFAH1B3 inh = PAFAH1B3 (human) inhibition; 340,000 compounds, 0.28% hits; recombinant PAFAH1B3, FP-rhodamine probe, fluorescence polarization; inhibition, % at 3.39 µM; Q15102;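 active = inhibition above the screen-wide average of all tested compounds plus 3 SD, cut at about 25% in these data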;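 note: 0% = enzyme with DMSO only and 100% = wells lacking PAFAH1B3 protein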
Target sequence (Q15102 whole entry, looked up): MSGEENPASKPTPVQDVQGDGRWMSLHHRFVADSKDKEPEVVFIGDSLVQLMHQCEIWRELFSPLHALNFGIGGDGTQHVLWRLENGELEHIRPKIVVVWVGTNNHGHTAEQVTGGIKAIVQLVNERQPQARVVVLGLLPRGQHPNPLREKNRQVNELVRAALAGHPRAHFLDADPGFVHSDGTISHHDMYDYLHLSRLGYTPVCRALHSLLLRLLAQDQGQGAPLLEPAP
pPAFAH FP inh = inhibitors of human plasma PAF acetylhydrolase (pPAFAH) | 330,000 compounds, 1.5% hits | inhibition, % at 3.39 µM | recombinant pPAFAH, FP-rhodamine probe fluorescence polarization | AID 463082;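 active = inhibition above the mean inhibition across the screen plus 3 SD, cut at about 25% in these data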;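 note: inhibitors block binding of the rhodamine activity-based probe so polarization drops; 0% = enzyme with DMSO and 100% = wells lacking pPAFAH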
PAFAH1B2 inh = blocks human PAF acetylhydrolase 1b catalytic subunit 2. P68402. recombinant PAFAH1B2, FP-rhodamine activity probe, fluorescence polarization. inhibition, % at 3.39 µM. 340,000 compounds, 1.2% hits. AID 492953;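 active = inhibition above the mean of all tested compounds plus 3 SD, cut at about 24% in these data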;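 note: 0% = enzyme with DMSO and 100% = wells lacking PAFAH1B2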
Target sequence (P68402 whole entry, looked up): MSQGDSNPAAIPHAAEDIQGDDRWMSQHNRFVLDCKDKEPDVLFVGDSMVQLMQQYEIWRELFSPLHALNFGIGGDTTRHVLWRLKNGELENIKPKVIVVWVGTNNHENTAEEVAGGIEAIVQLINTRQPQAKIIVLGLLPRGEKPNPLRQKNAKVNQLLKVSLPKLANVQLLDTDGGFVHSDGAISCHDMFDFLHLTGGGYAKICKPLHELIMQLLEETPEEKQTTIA
pPAFAH FP conf = confirmation of human plasma PAF acetylhydrolase (pPAFAH) inhibitors | shares compounds with pPAFAH FP inh | recombinant pPAFAH, FP-Rh probe fluorescence polarization | inhibition, % at 3.39 µM | 2,300 compounds, 72% hits | AID 463230;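 active = mean inhibition of the triplicate above the hit cutoff set for the earlier primary screen, cut at about 25% in these data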;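 note: 0% = enzyme with DMSO and 100% = wells lacking pPAFAH enzyme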
Active calls of the source: *.

Screening CCCCOC(=O)N1CCOCCOCCN(C(=O)OCCCC)CCOCCOCC1 returned M18AAP inhibitor -1, DSG3 Ab inh 98, PAFAH2 FP inh 2, PAFAH1B3 inh 5, pPAFAH FP inh 35*, PAFAH1B2 inh 4 and pPAFAH FP conf 26*.
For N#C/C(=C/c1cc(Cl)c(O)c(Cl)c1)C(=O)N1CCCCC1 the results were M18AAP inhibitor 5, DSG3 Ab inh 116, PAFAH2 FP inh 9, PAFAH1B3 inh 4, pPAFAH FP inh 6 and PAFAH1B2 inh 7.
`CC(=O)c1cccc(OCC(=O)N(CCC2=CCCCC2)c2c(N)n(Cc3ccccc3)c(=O)[nH]c2=O)c1` gave DSG3 Ab inh 107, PAFAH2 FP inh 0, PAFAH1B3 inh -3 and PAFAH1B2 inh -7.
C[C@H]1CN([C@@H](C)CO)C(=O)Cc2cc(NS(=O)(=O)c3cccs3)ccc2O[C@H]1CN(C)S(=O)(=O)c1cn(C)cn1 was read as DSG3 Ab inh 114, PAFAH2 FP inh 13, PAFAH1B3 inh 6, pPAFAH FP inh -5 and PAFAH1B2 inh 3.
For Cc1ccccc1N/N=C/c1sc(=O)n(Cc2cccc(C(=O)O)c2)c1Cl the results were M18AAP inhibitor -27, DSG3 Ab inh 101, PAFAH2 FP inh 10, PAFAH1B3 inh 10, pPAFAH FP inh 35*, PAFAH1B2 inh 9 and pPAFAH FP conf 25*.
Cc1ccc(S(=O)(=O)N2CCCCC2)cc1NC(=O)COC(=O)c1cc[n+]([O-])cc1 was read as M18AAP inhibitor -2, DSG3 Ab inh 102, PAFAH2 FP inh -1, PAFAH1B3 inh 12, pPAFAH FP inh -1 and PAFAH1B2 inh 3.
Cc1ccc(S(=O)(=O)N2[C@@H](c3ccc(C(C)(C)C)cc3)C(C(=O)O)=CC[C@H]2c2ccc(Cl)cc2)cc1 was read as DSG3 Ab inh 96, PAFAH2 FP inh -2, PAFAH1B3 inh -6, pPAFAH FP inh 37*, PAFAH1B2 inh 90* and pPAFAH FP conf 54*.
For COc1cc(/C=C/C(=O)OCC(=O)Nc2ccccc2Cl)cc(OC)c1OC the results were M18AAP inhibitor 0, DSG3 Ab inh 68, PAFAH2 FP inh 10, PAFAH1B3 inh 7, pPAFAH FP inh -3 and PAFAH1B2 inh 6.
For Cc1nn(-c2ccccc2)c2sc(-c3n[nH]c(=S)o3)cc12 the results were M18AAP inhibitor 0, DSG3 Ab inh 105, PAFAH2 FP inh 19, PAFAH1B3 inh 9, pPAFAH FP inh 52*, PAFAH1B2 inh 4 and pPAFAH FP conf 69*.
For Cc1cc(-c2nnc(SCC(=O)Nc3nc(-c4ccc(Cl)cc4)cs3)o2)no1 the results were M18AAP inhibitor 9, DSG3 Ab inh 101, PAFAH2 FP inh -16, PAFAH1B3 inh -7, pPAFAH FP inh 42*, PAFAH1B2 inh -4 and pPAFAH FP conf 2.
Screening O=C(NCCc1ccc(O)cc1)c1ccc(Cl)cc1 returned M18AAP inhibitor 5, DSG3 Ab inh 107, PAFAH2 FP inh 0, PAFAH1B3 inh 7, pPAFAH FP inh 0 and PAFAH1B2 inh 5.
Screening Cc1ccccc1CN(C)CC(=O)Nc1c(C)cccc1C(C)C returned M18AAP inhibitor -2, DSG3 Ab inh 111, PAFAH2 FP inh 13, PAFAH1B3 inh 2, pPAFAH FP inh -1 and PAFAH1B2 inh 3.
For Cc1nnsc1C(=O)N/N=C/c1ccc2ccccc2c1O the results were M18AAP inhibitor 2, DSG3 Ab inh 100, PAFAH2 FP inh 8, PAFAH1B3 inh 13, pPAFAH FP inh 36*, PAFAH1B2 inh 11 and pPAFAH FP conf 48*.
`CCc1ccc(NC(=O)NNC(=O)CCc2ccccc2)cc1` gave M18AAP inhibitor -1, DSG3 Ab inh 95, PAFAH2 FP inh -2, PAFAH1B3 inh 12, pPAFAH FP inh 2 and PAFAH1B2 inh -3.
For O=C(O)c1cccc(Cn2cc(Cl)cn2)c1 the results were M18AAP inhibitor 6, DSG3 Ab inh 98, PAFAH2 FP inh 0, PAFAH1B3 inh 11, pPAFAH FP inh 9 and PAFAH1B2 inh 3.
`O=C(NCc1ccco1)c1cccc2c1C(=O)c1ccc(/C=C/c3ccccc3)cc1S2(=O)=O` gave DSG3 Ab inh 94, PAFAH2 FP inh 4, PAFAH1B3 inh 1, pPAFAH FP inh 39*, PAFAH1B2 inh 3 and pPAFAH FP conf 32*.
